Bioassay records deposited in PubChem BioAssay by several laboratories.
Shown are actives, neighbours in structure and some others; about 32% of the full set was active somewhere.
CYP2C19 act – human CYP2C19 activators, primary screen, biochemical, luminescence; activation factor at 5 µM; recombinant CYP2C19, luciferin-H EGE luminescence; stronger effect = higher value; 0 = fully inhibited enzyme, 1 = untreated enzyme; 96,000 tested, under 10 active;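 active = activation factor of at least 2 at 5 µM in the primary screen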;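 note: 0 = wells with 2.5 mM tranylcypromine and 1 = vehicle-only wells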
PostGolgi ctrl – growth inhibition of yeast control strain, primary screen, counter-screen for post-Golgi transport modulator project; inhibition, % at 10 µM; 98,000 tested, 5% active; efflux-deficient yeast background strain, growth absorbance A615, 16 h
CYP2C9 inhib – blockers of cytochrome P450 2C9 activity – biochemical, luminescence, ADME assay, primary screen; P11712; CYP2C9 Supersomes, luciferin-H conversion; inhibition, % at 5 µM; 96,000 tested, 20% active; AID 777, 2007;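 active = blocking of liver enzyme CYP2C9 beyond about 50% at 5 µM, limit read from the data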
Target sequence (P11712 whole entry, looked up): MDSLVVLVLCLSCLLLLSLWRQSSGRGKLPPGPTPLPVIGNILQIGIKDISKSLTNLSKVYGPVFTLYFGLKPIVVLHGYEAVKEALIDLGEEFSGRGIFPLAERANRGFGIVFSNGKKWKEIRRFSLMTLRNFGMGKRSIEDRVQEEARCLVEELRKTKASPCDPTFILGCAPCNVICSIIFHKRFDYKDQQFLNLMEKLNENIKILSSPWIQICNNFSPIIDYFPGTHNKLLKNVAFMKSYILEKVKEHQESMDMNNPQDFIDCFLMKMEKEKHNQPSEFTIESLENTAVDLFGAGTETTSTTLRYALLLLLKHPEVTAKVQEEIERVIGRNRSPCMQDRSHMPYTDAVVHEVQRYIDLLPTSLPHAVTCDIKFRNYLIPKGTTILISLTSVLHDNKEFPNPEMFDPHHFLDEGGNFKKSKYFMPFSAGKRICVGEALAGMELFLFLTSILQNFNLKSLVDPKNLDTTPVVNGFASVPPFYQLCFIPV
PostGolgi yeast – phenotypic screen on post-Golgi transport, primary screen; post-Golgi transport phenotypic cell assay; inhibition, % at 10 µM; 98,000 tested, 0.9% active; AID 739, 2007;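 note: yeast cells grown in 1536-well plates; yeast grown about 18 h at 30C before absorbance read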
CYP2C19 inh – blockers of cytochrome P450 2C19 activity – biochemical, luminescence, ADME assay, primary screen; inhibition, % at 5 µM; P33261; CYP2C19 Supersomes, luciferin-H EGE luminescence, 30 min; 96,000 tested, 21% active;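 active = CYP2C19 inhibition above a set limit at 5 µM in the primary screen, cut at about 50% in these data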;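 note: plate controls were negative control wells for no effect and 2.5 mM tranylcypromine positive control for full effect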
CYP2C9 activ – human CYP2C9 activators, primary screen, biochemical, luminescence; AID 1024, 2008; recombinant CYP2C9, luciferin-H conversion; stronger effect = higher value; factor 1 = untreated enzyme, 0 = blocked; activation factor at 5 µM; Cytochrome P450 2C9 (Homo sapiens), P11712; 96,000 tested, 1.4% active;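 active = activation factor of 2 or more for CYP2C9 at a 5 µM dose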;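 note: 0 = sulfaphenazole-blocked wells and 1 = vehicle-only wells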
* = called active by the depositor; . = no result given. Cut-off read from the data, not from the text of the source, unless noted: active = inhibition above about 30%; inactive = the rest.

SMILES	CYP2C19 act	PostGolgi ctrl	CYP2C9 inhib	PostGolgi yeast	CYP2C19 inh	CYP2C9 activ
O=C(c1ccc(Cn2cc([N+](=O)[O-])cn2)o1)N1N=C(C(F)F)CC1(O)C(F)F (stereo unspecified)	0.6	3	62*	-1	38	0.4
CCOC(=O)CC(=O)CSc1ccc2nnc(-c3cccc(F)c3)n2n1	1	1	50	-12	-2	0.5
NS(=O)(=O)c1ccc(CCNC(=O)C2CCCN2C(=O)OCc2ccccc2)cc1 (stereo unspecified)	1	-5	-7	8	1	1.1
O=C(NCCC(=O)N1CCNC1=O)OCc1ccccc1	0.8	-2	-32	9	24	1.3
COC(=O)COc1ccc(S(=O)(=O)Nc2ccc(C(N)=O)cc2)cc1	1.1	-1	10	6	-9	0.9
O=C1NC(=O)c2cc(NC(=O)C3CCCCC3)ccc21	1	4	-3	2	3	1
CCOC(=O)CNC(=O)c1sc(NC(=O)c2cccc(F)c2)nc1C	1.1	35*	22	-2	-5	0.8
CCOC(=O)c1nnc(-c2cccs2)nc1Oc1ccc(Cl)cc1	1	47*	16	22	0	0.8
COc1cc2c3nnc(-c4ccc(F)cc4)c-3cn(Cc3ccccc3)c2cc1OC	1	13	29	2	3	0.7
COc1ccc(/C=C/C(=O)c2ccc(NC(=O)c3cccs3)cc2)cc1OC	0.7	54*	72*	-8	34	0.3
Cn1c(-n2c(-c3ccco3)nc3ccccc3c2=O)nc2ccccc21	0.8	6	2	4	23	1
Cc1nc(Nc2ccc3c(c2)OCO3)c2oc3ccccc3c2n1	0.5	8	66*	-1	55*	0.3
COc1ccc2[nH]c(=O)c3c(c2c1)OC(C)(C)C=C3	0.8	8	48	4	16	0.5
CNC(=O)c1ccc(N(Cc2ccccc2C)S(C)(=O)=O)cc1	0.4	3	43	2	57*	0.6
N#CC1(c2ccccc2)CCC(=NO)CC1 (stereo unspecified)	0.6	3	19	0	37	0.8
Cc1cc2cc(C=O)c(Cl)nc2cc1C	0.9	10	7	3	6	0.9
Cc1c(C(=O)N2CCCC2)nnn1-c1nonc1N	0.5	7	3	-2	52*	1
CCC(C)N1C(=O)CCC1C(=O)O (stereo unspecified)	1.2	7	-7	13	-18	1.1
CC(C)N(Cc1nc(-c2ccccc2)no1)S(=O)(=O)c1ccccc1	0.4	16	68*	-4	58*	0.3
CCOc1ccc(C(C)=O)cc1COC(=O)C1=COCCO1	0.4	8	47	12	64*	0.5
Cc1cnc(N)c2c(=O)oc3ccccc3c12	1	-1	-102	-6	-5	2*
O=C(Nc1cccc(Cl)c1)C1CCCN(S(=O)(=O)c2ccc(F)cc2)C1 (stereo unspecified)	0.8	14	13	-6	23	0.9
COC(=O)C1C2C=CC(C3CC23)C1C(=O)OCC(=O)c1ccc(OC)cc1 (stereo unspecified)	0.2	-6	38	1	83*	0.6
CC(C)n1nnc2ccccc2c1=O	1	6	-17	10	3	1.2
O=C(NCCO)c1ccc2[nH]c3ccccc3c2c1	0.1	-2	16	8	91*	0.8
SMILES	CYP2C19 act	PostGolgi ctrl	CYP2C9 inhib	PostGolgi yeast	CYP2C19 inh	CYP2C9 activ
Nc1ccc(Sc2nnnn2-c2ccccc2)c(Cl)c1	0.1	8	-7	23	93*	1.1
c1ccc(-c2noc(-c3cccnc3)n2)cc1	0.9	6	4	4	13	1
Cc1ccc(-c2[nH]c(=O)n3ccncc23)s1	.	13	.	0	.	.
Cc1ccc(C)c(N2CCN(S(=O)(=O)c3ccc4c(c3)OCCO4)CC2)c1	0.2	22	90*	-4	81*	0.1
CCN1CC2=C(OC(N)=C(C#N)C2c2ccccc2)/C(=C\c2ccccc2)C1 (stereo unspecified)	0.1	6	66*	0	91*	0.3
CC(C)NC(=O)Cn1cnc2c1c(=O)n(C)c(=O)n2C	1.2	-1	-15	7	-18	1.1
